Molecules are shown by their SMILES. The whole screen tested about 96,000 compounds, of which about 20,000 (21%) were called active. Only a sample is shown. A number with no mark means an inactive call.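 Rule for the calls: active = CYP2C19 inhibition above a set limit at 5 µM in the primary screen (cut at about 50% in these data); inactive = the rest.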

The text below walks through data of PubChem BioAssay AID778 (Sanford-Burnham Center for Chemical Genomics, 2007).

In the assay the target is Cytochrome P450 2C19 (Homo sapiens) (UniProt P33261). The experiment in a line: blockers of cytochrome P450 2C19 activity – biochemical, luminescence, ADME assay, primary screen (AID 778).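 Note: plate controls were negative control wells for no effect and 2.5 mM tranylcypromine positive control for full effect.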 As to conditions: CYP2C19 Supersomes, luciferin-H EGE luminescence, 30 min; at 5 µM; active compounds read high.
Sequence of Cytochrome P450 2C19 (Homo sapiens) (P33261 whole entry, looked up): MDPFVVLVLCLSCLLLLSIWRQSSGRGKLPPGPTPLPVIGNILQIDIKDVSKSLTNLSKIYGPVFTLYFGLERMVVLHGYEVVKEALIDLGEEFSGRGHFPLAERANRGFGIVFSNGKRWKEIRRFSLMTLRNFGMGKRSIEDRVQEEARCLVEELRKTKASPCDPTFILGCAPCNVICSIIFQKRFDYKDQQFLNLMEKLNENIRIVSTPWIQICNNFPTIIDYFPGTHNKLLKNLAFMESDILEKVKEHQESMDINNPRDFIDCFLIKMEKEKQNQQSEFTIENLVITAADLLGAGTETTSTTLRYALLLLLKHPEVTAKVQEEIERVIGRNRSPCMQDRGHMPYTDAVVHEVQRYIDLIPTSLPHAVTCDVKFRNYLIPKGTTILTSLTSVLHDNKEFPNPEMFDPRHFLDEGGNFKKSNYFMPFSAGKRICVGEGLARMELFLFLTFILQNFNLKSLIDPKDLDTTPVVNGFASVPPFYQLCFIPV
The term inhibition denotes the relative decrease from the control value, in per cent. In the case of `c1ccc2sc(C3CCCNC3)nc2c1` (stereo not given), the inhibition was -18.4%.
As for `C=CCN1C(=O)C2(C(C(=O)OCC)=C(N)Oc3c2c(=O)oc2ccccc32)c2ccccc21` (stereo not given), the figure is 88.5% (active).
Regarding `O=C(C1CC(=O)N(C2CCCC2)C1)N1CCC2(CC1)OCCO2` (stereo not given), the inhibition was 10.5%.
As for `Cc1cc(N2C(=O)C3CCCN3C2c2ccc(Cl)c(Cl)c2)no1` (stereo not given), the figure is 11.9%; as for `NC(=O)Nc1cccc(C(F)(F)F)c1`, 26.2%; as for `O=C(c1cc2nc(-c3ccccc3)cc(-c3ccccc3)n2n1)N1CCC2(CC1)OCCO2`, 94% (active).
Turning to `CC(=C1C(=O)c2ccccc2C1=O)N1CCN(CCN=Cc2c(O)n(C)c(=O)n(C)c2=O)CC1`, the inhibition was 24.7%.
Under `CCC(=O)CC(c1ccc([N+](=O)[O-])cc1)c1c(O)c2ccccc2oc1=O` (stereo not given) stands 1.3%; under `CCOC(=O)C1SC2(C(F)(F)C(F)F)CC1(O)c1c(c(OC)c3occc3c1OC)O2` (stereo not given), 92.1% (active).
Under `CN1C2C=C(N(C(=O)c3ccc(Cl)cc3)c3ccccc3)CC1CC2` (stereo not given) stands 19.9%; under `C=Cn1ccnc1P(=S)(c1cc(N(CC)CC)ns1)c1nccn1C=C`, 18.8%; under `O=C1NC(=O)C(C/C=C/c2ccccc2)C(=O)N1`, 5%.
As to `CC1=C(C(=O)Nc2ccccc2)SCCO1`, the inhibition is -3.1%.
For `CC(=NCC1CCCO1)c1c(O)n(-c2ccccc2)c(=O)[nH]c1=O` (stereo not given), the inhibition was 22.9%.
Under `CCCCCn1c(=O)c(C(=O)Nc2c(C)n(C)n(-c3ccccc3)c2=O)c(O)c2ccccc21` stands 1.4%.
As to `COc1ccc(CCn2c(O)c(C=NC3CC3)c(=O)[nH]c2=O)cc1OC`, the inhibition is 94.9% (active).
Consider `CCC(=NCCc1ccccc1)c1c(O)n(C2CCCCC2)c(=O)[nH]c1=O`, for which the inhibition was 11.8%.
As for `CC(=O)c1c(O)n(C2CCCCCC2)c(=O)[nH]c1=O`, the figure is 27%.
`CCOC(=O)C1=C(C)OC(N)=C(C(=O)OC)C12C(=O)Nc1ccc(Br)cc12` (stereo not given): the inhibition was 62.4% (active).
Under `C[N+]12CN3CN(CN(C3)C1)C2` stands -6.5%.
As for `O=C(O)C1CSC(c2cccnc2)N1` (stereo not given), the figure is -10.8%; as for `COc1ccc(CN2CCN(c3ccccc3F)CC2)c(OC)c1`, 86.7% (active).
As for `CC(C)(C)c1ccc(CN2C(=O)CN=C(c3ccccc3)c3ccccc32)cc1`, the figure is 16.5%.
Take `CCCCn1c(O)c(C(CC)=NCc2ccco2)c(=O)[nH]c1=O`: the inhibition was 29.9%.
Under `Cc1nc2nc(C)c(CCC(=O)N3CCC4(CC3)OCCO4)c(C)n2n1` stands 0%; under `CC(=O)NC(=O)NC(C)Cc1ccccc1` (stereo not given), -11.6%.
Under `COc1ccccc1N=C1SCCCN1C` stands -31.2%; under `C/C(CCc1c[nH]c2ccccc12)=N\O`, 12%.
As for `O=C(COc1ccc2ccccc2c1)N1CCN(Cc2ccncc2)CC1`, the figure is 90.1% (active).
On to `CC12CN3CC(C)(CN(C1)C3c1cccs1)C2` (stereo not given), for which the inhibition was 7.6%.
As for `COC(=O)C(O)(c1ccc(NC(=O)c2ccco2)c(OC)c1)C(F)(F)F` (stereo not given), the figure is 39%; as for `CCOC(=O)c1c(N)n(CCN2CCOCC2)c2nc3ccccc3nc12`, 13.3%.
As for `CCOP(=S)(OCC)SCOC(=O)NCC(=O)OC`, the figure is 95.6% (active); as for `CCOC(=O)CC1=C(C(=O)OCC)C2(C(=O)N1)C(C(=O)OC)=C(N)Oc1ccccc12` (stereo not given), 4.8%; as for `Cn1c(O)c(C=Nc2ccc3c(c2)CCC3)c(=O)n(C)c1=O`, 31.3%.
Under `CNC(=O)N(C)c1nnc(C(C)(C)C)s1` stands -8.5%; under `Cc1cccc(N2C(=O)NC(=O)/C(=C\c3cnn(-c4ccccc4)c3)C2=O)c1`, -9.4%.
Turning to `CCN(CC)CCOC(=O)c1cc2cc(COC)ccc2o1`, the inhibition was -6.5%.
As for `COC(=O)CN1C(=O)C2(C(C(=O)OC)=C(N)Oc3ccccc32)C2=C1CC(C)(C)CC2=O` (stereo not given), the figure is 18.2%.
As for `CCC(=NCc1ccco1)c1c(O)n(Cc2ccccc2)c(=O)[nH]c1=O`, the figure is 49.6%.
As for `O=c1c2ccccc2nc(-c2ccc(Cl)cc2Cl)n1-c1ccncc1`, the figure is 76.4% (active); as for `CN1CCN(Cc2ccc(OC(F)(F)F)cc2)CC1`, 20.2%.
Consider `CCC(=NCCCO)c1c(O)n(-c2ccc(OC)cc2)c(=O)[nH]c1=O`, for which the inhibition was -9.4%.
As for `Fc1ccc(N2CCN(Cc3ccc4c(c3)OCO4)CC2)cc1`, the figure is 22.5%; as for `Cn1c(C(=O)N2CCC(C(=O)N3CCC4(CC3)OCCO4)CC2)cc2sccc21`, 7.5%; as for `CCNc1nc2[nH]c(=O)c3c(c2s1)OC(N)=C(C#N)C3c1cccs1` (stereo not given), -19.6%.
Consider `CSC1=NP(=S)(SC)N(C)c2nc3n(c21)CCC3` (stereo not given), for which the inhibition was 8.2%.
Regarding `OC(CNC1CCCCC1)c1ccccc1` (stereo not given), the inhibition is 58.5% (active).
Under `COc1ccc(CCn2c(O)c(C=NCCCn3ccnc3)c(=O)[nH]c2=O)cc1OC` stands 16.7%; under `O=C(c1cc(-c2ccncc2)nc2ccccc12)N1CCC2(CC1)OCCO2`, 35.1%.
